The nature of experiment [1]: qHTS assay for small molecules that induce genotoxicity in human embryonic kidney cells expressing luciferase-tagged ATAD5 (AID 651632). Also: nearly all actives have a fitted effect of over 15% in size. An outline of the steps:
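Test compounds were delivered by pin tool onto HEK293T reporter cells (2,000/well) expressing ATAD5 fused to luciferase. After 16 hr at 37C, 5% CO2, Amplite was added for 30 min at room temperature and luminescence was measured.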
On the technique in general: In qHTS, concentration-response curves come from the screen itself.

Experiment [2] is described as follows: qHTS assay for small molecule agonists of the p53 signaling pathway - cell viability (AID 651633; calls by dose curve; also: nearly all actives have a fitted effect of over 30% in size; also: potency is read from the fitted curve at half-maximal effect). The essentials: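 Viability counter-read: CellTiter-Glo luminescence (30 min, room temperature) in the same p53RE-bla plates. These plates had been exposed to compounds for 16 h at 37 C.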
A short description of experiment [3]: qHTS assay for small molecules that induce genotoxicity in human embryonic kidney cells expressing luciferase-tagged ATAD5 - cell viability (AID 651634; calls by dose curve; also: nearly all actives have a fitted effect of over 25% in size; also: potency is read from the fitted curve at half-maximal effect). An outline of the steps:
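Quantitative high-throughput format. HEK293T cells expressing ATAD5 fused to luciferase were plated at 2,000 cells/well and treated 15.5 hr with compound versus DMSO. Viability was determined by fluorescent live-cell protease substrate, 30 min at 37C.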

A short description of experiment [4]: qHTS assay for small molecule disruptors of the mitochondrial membrane potential - cell viability (AID 720634; calls by dose curve; also: nearly all actives have a fitted effect of over 20% in size; also: potency is read from the fitted curve at half-maximal effect). The essentials:
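Same-well counter-screen: following the MMP dye addition, CellTiter-Glo was added to 1 hr compound-treated HepG2 cells and luminescence read after 30 min at room temperature.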

A short description of experiment [5]: qHTS assay for small molecule disruptors of the mitochondrial membrane potential (AID 720635). Also: potency is read from the fitted curve at half-maximal effect. The essentials: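 Mitochondrial membrane potential tracked with Mito-MPS dye, red aggregates (ex 540/em 590 nm) against green monomers (ex 490/em 535 nm). Compound treatment 1 hr at 37C, dye 30 min in HepG2.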
The nature of experiment [6]: qHTS assay to test for compound auto fluorescence at 590 nm (red) in HepG2 cells (AID 720674). The essentials:
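We screened compounds on adherent HepG2 cells, incubating them for an hour at 37 C in 5% CO2 before reading emission at 590 nm under 540 nm excitation; values reflect equivalence to Rose Bengal sodium fluorescence.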

The nature of experiment [7]: qHTS assay to test for compound auto fluorescence at 535 nm (green) in HepG2 cells (AID 720675).
A short description of experiment [8]: qHTS assay to test for compound auto fluorescence at 460 nm (blue) in HEK293 cells (AID 720678). An outline of the steps: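 Measured: blue fluorescence (Ex 405/Em 460 nm) of compound-treated HEK293 cells, incubated overnight at 37C with 5% CO2 and scaled to triamterene equivalents.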
The nature of experiment [9]: qHTS assay to test for compound auto fluorescence at 590 nm (red) in HEK293 cells (AID 720679). The essentials:
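Using HEK293 cells at 2,000 per well, the screen added 23 nL of each compound after cell attachment and incubated overnight (37C, 5% CO2). The plate reader then captured red-label fluorescence, Ex/Em 540/590nm.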

Inconclusive results are not listed. Active and inactive are the calls of the source. Unless noted, calls follow the shape of the dose curve; as a rule, active = well fitted curve in the direction sought with a large enough effect in the repeat runs; inconclusive = weak or mixed curves; inactive = no such curve, though single readings can be large; an effect the other way counts as inactive or inconclusive. Positions of bridges follow the written chain, without caps; N, C: chain ends. Non-standard residues stand in square brackets, D forms with d. Residues, ends and D or L forms follow the SMILES beside them. *: point of attachment. X2 = CC[C@H](C)CCCCC(=O)*; Dab = NCC[C@H](N)C(=O)O

As for `O=P(O)(O)OC[C@H](O)CO`, the Potency result in experiment [1], in [2], in experiment [3], in [4], in [5] and in experiment [6] was “inactive” each time. The Potency entry in [7], in [8] and in experiment [9] was “inactive” throughout.

Take `Cc1ccc(C2(O)CCN(CCCC(=O)c3ccc(F)cc3)CC2)cc1`: the Potency result in [1], in experiment [2], in [3], in experiment [4], in experiment [5] and in experiment [6] was “inactive” in each case. The Potency result in [7], in experiment [8] and in experiment [9] was “inactive” in each case.

Consider `Cc1c(Cl)cccc1Nc1ncccc1C(=O)O`, for which the Potency result in [1], in [2], in experiment [3], in experiment [4], in [6] and in [7] was “inactive” throughout. Besides, the Potency entry in [8] and in [9] was “inactive” in each case. Also, in experiment [5], the Potency is 13.3 µM (active).

As for `O=C(OCc1ccccc1)c1cccnc1`, the Potency result in [1], in experiment [2], in experiment [3], in experiment [4], in [6] and in experiment [7] was “inactive” each time. In addition, the Potency result in [8] and in experiment [9] was “inactive” in each case. For the same compound, the Potency in experiment [5] was 23.7 µM (active).

For the compound `CC(C)C(=O)OCC(=O)[C@@]12O[C@H](C3CCCCC3)O[C@@H]1C[C@H]1[C@@H]3CCC4=CC(=O)C=C[C@]4(C)[C@H]3[C@@H](O)C[C@@]12C`, the Potency entry in experiment [1], in experiment [2], in [3], in experiment [4], in experiment [6] and in experiment [7] was “inactive” each time. Also, the Potency entry in [8] and in experiment [9] was “inactive” in each case. The Potency in [5] was 7.84 µM (active).

As to `CC(=O)N[C@@H](CC(=O)N[C@@H](CCC(=O)O)C(=O)O)C(=O)O`, the Potency entry in experiment [1], in [2], in experiment [3], in experiment [4], in experiment [5] and in experiment [6] was “inactive” each time. Further, the Potency entry in experiment [7], in [8] and in experiment [9] was “inactive” each time.

Consider `CN[C@@H]1[C@H](O[C@H]2[C@H](O[C@H]3[C@H](O)[C@@H](O)[C@H](N=C(N)N)[C@@H](O)[C@@H]3N=C(N)N)O[C@@H](C)[C@]2(O)C=O)O[C@@H](CO)[C@H](O)[C@H]1O`, for which the Potency result in experiment [1], in experiment [2], in experiment [3], in experiment [4], in [5] and in experiment [6] was “inactive” throughout. For the same compound, the Potency result in experiment [7], in experiment [8] and in [9] was “inactive” in each case.

Turning to `C=C[C@]1(C)C[C@@H](OC(=O)CSCCN(CC)CC)[C@]2(C)[C@H](C)CC[C@]3(CCC(=O)[C@H]32)[C@@H](C)[C@@H]1O`, the Potency entry in experiment [1], in [2], in experiment [3], in experiment [4], in [5] and in [6] was “inactive” in each case. Moreover, the Potency entry in experiment [7], in experiment [8] and in [9] was “inactive” each time.

In the case of `CC(=O)Nc1c(I)c(C(=O)N[C@H]2C(O)O[C@H](CO)[C@@H](O)[C@@H]2O)c(I)c(N(C)C(C)=O)c1I` (stereo partly specified), the Potency entry in experiment [1], in experiment [2], in experiment [3], in experiment [4], in [5] and in experiment [6] was “inactive” in each case. For the same compound, the Potency entry in experiment [7], in experiment [8] and in experiment [9] was “inactive” throughout.

Regarding `c1ccc2cc(C3=NCCN3)ccc2c1`, the Potency entry in experiment [1], in experiment [2], in experiment [3], in [4], in experiment [5] and in [6] was “inactive” each time. Moreover, the Potency entry in experiment [7], in [8] and in experiment [9] was “inactive” in each case.

In the case of `CC[C@H](C)CCCCC(=O)N[C@@H](CCN)C(=O)N[C@H](C(=O)N[C@@H](CCN)C(=O)N[C@H]1CCNC(=O)[C@@H]([C@H](C)O)NC(=O)[C@H](CCN)NC(=O)[C@H](CCN)NC(=O)[C@H](CC(C)C)NC(=O)[C@@H](CC(C)C)NC(=O)[C@H](CCN)NC1=O)[C@@H](C)O` (X2-[Dab]T[Dab][Dab][Dab][dL]L[Dab][Dab][dT]; lactam 4-C), the Potency entry in experiment [1], in [2], in experiment [3], in experiment [4], in experiment [5] and in [6] was “inactive” in each case. Moreover, the Potency result in [7], in experiment [8] and in experiment [9] was “inactive” in each case.

Consider `CC(C)CCCC(C)NC(C)C` (stereo unspecified), for which the Potency result in [1], in experiment [2], in [3], in experiment [4], in [5] and in [6] was “inactive” each time. Besides, the Potency entry in experiment [7], in experiment [8] and in [9] was “inactive” throughout.

On to `CN1CCN2c3ncccc3Cc3ccccc3C2C1` (stereo unspecified), for which the Potency entry in [1], in experiment [2], in experiment [3], in [4], in [5] and in experiment [6] was “inactive” in each case. In addition, the Potency entry in [7], in [8] and in experiment [9] was “inactive” each time.

On to `COCC(=O)Nc1cc(Sc2ccccc2)ccc1N=C(NC(=O)OC)NC(=O)OC`, for which the Potency result in [1], in [2], in experiment [4], in experiment [5], in experiment [6] and in experiment [7] was “inactive” throughout. The Potency result in experiment [8] and in [9] was “inactive” throughout. In experiment [3], the Potency was 4.22 µM (active).

For the compound `CO[C@H]1C[C@@H]2CC[C@@H](C)[C@@](O)(O2)C(=O)C(=O)N2CCCC[C@H]2C(=O)O[C@H]([C@H](C)C[C@@H]2CC[C@@H](OCCO)[C@H](OC)C2)CC(=O)[C@H](C)/C=C(\C)[C@@H](O)[C@@H](OC)C(=O)[C@H](C)C[C@H](C)/C=C/C=C/C=C/1C`, the Potency entry in experiment [1], in [4], in [6], in [7], in experiment [8] and in experiment [9] was “inactive” each time. Besides, the Potency in experiment [2] is 21.1 µM (active); in experiment [3], 29.8 µM (active); in [5] it was 21.1 µM (active).

For `CCOC(=O)c1c[nH]c2cc(OCC(C)C)c(OCC(C)C)cc2c1=O`, the Potency entry in experiment [1], in experiment [2], in experiment [3], in experiment [4], in experiment [5] and in experiment [6] was “inactive” throughout. Further, the Potency result in experiment [7], in experiment [8] and in experiment [9] was “inactive” throughout.

In the case of `C[C@]12CC[C@@H]3c4ccc(OC(=O)c5ccccc5)cc4CC[C@H]3[C@@H]1CC[C@@H]2O`, the Potency result in experiment [1], in [2], in [3], in experiment [4], in experiment [6] and in experiment [7] was “inactive” each time. The Potency entry in [8] and in experiment [9] was “inactive” throughout. In addition, the Potency in experiment [5] was 2.98 µM (active).

For the compound `CCCCCCOc1ccc(C(=N)N(CCCC)CCCC)c2ccccc12`, the Potency result in experiment [1], in experiment [6], in experiment [7], in [8] and in experiment [9] was “inactive” each time. Further, the Potency is 21.1 µM (active) in [2], 23.7 µM (active) in experiment [3], 26.6 µM (active) in experiment [4] and 8.41 µM (active) in experiment [5].

On to `CC(CCc1ccc(O)cc1)NCC(O)c1ccc(O)cc1` (stereo unspecified), for which the Potency entry in [1], in experiment [2], in experiment [3], in experiment [4], in [5] and in experiment [6] was “inactive” in each case. The Potency result in experiment [7], in [8] and in experiment [9] was “inactive” in each case.

The values above are taken from PubChem BioAssay (Tox21).
